In PubChem BioAssay (NCI) one finds growth data, which are given here for seven compounds.

Assay in all cases: NCI-60 one-dose screen, 48 h (100 = growth as untreated, 0 = no growth, -100 = all killed)
Common to all, as to settings: 10 µM

The subject of experiment [1] is NCI-H23 lung.
The subject of experiment [2] is NCI-H522 lung.
In experiment [3] the test system is MDA-MB-231 breast.
For experiment [4], the system named is M14 melanoma.
Experiment [5] has as its system SK-MEL-5 melanoma.
The subject of experiment [6] is UACC-62 melanoma.
Experiment [7] concerns LOX IMVI melanoma.
Experiment [8] has as its system CCRF-CEM leukemia.
For experiment [9], the system named is MOLT-4 leukemia.
Experiment [10] relates to SR leukemia.
The test system of experiment [11] is OVCAR-8 ovarian.
Experiment [12] deals with OVCAR-5 ovarian.
The subject of experiment [13] is OVCAR-4 ovarian.
Experiment [14] deals with IGROV1 ovarian.
The test system of experiment [15] is HS 578T breast.
Experiment [16] concerns NCI/ADR-RES ovarian.
In experiment [17] the test system is T-47D breast.
The test system of experiment [18] is MCF7 breast.
Experiment [19] relates to HCT-116 colon.
The subject of experiment [20] is KM12 colon.

This is part of a sample that, as a whole, favours compounds with a hit. Of some 83,000 tested, about 20% had one in any assay.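 Negative percent growth values reflect cell death: -40 means 40% of the cells present at the start died, and -100 means all died.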 Values without a mark were called inactive. Activity calls are given as the source filed them. Rule for the calls: active = growth percent below 10; inactive = the rest.

Turning to `CC(C)=CCc1c2c(c(O)c3c1O[C@]14C(=C[C@@H]5C[C@H]1C(C)(C)O[C@@]4(C/C=C(/C)C(=O)O)C5=O)C3=O)C=CC(C)(C)O2`, the growth is -45.4% (active) in experiment [1]; -70.9% (active) in experiment [2]; -56.1% (active) in experiment [3]; -50.1% (active) in [4]; -98.9% (active) in experiment [5]; -69.4% (active) in [6]. Also, the growth in [7] is -95.6% (active); in [8] it was -1.96% (active); in experiment [9] it was -15.6% (active); in experiment [10] it was -3.62% (active); in experiment [11] it was -59.4% (active); in [12], -80.5% (active). The growth in experiment [13] was -63.6% (active); in [14] it was -55.2% (active); in experiment [15], -11.1% (active); in experiment [16], 4.39% (active); in experiment [17], -40.7% (active); in [18], -61% (active). Further, the values for the growth in experiment [19] and in [20] were -71.5% (active) and -73.4% (active), respectively.
As for `CC1=C2C(=C[C@@](C)(COS(C)(=O)=O)[C@@H]2O)C(=O)[C@](C)(O)C12CC2`, the growth in experiment [1] is -18.5% (active); in experiment [2], -6.78% (active); in [3], 8.84% (active); in experiment [4] it was -8.82% (active); in experiment [5] it was -18% (active); in experiment [6], -67.1% (active). The growth in [7] is -3.47% (active); in [8] it was 11%; in [9], 10.4%; in experiment [10], 2.86% (active); in experiment [11], 12.5%; in experiment [12], 1.82% (active). Further, the growth is -0.135% (active) in experiment [13]; 8.2% (active) in [14]; -9.58% (active) in [15]; 0.993% (active) in experiment [16]; -0.976% (active) in [17]; 3.13% (active) in experiment [18]. The growth was 4.67% (active) in experiment [19] and -3.28% (active) in experiment [20].
Take `N#Cc1c(-n2c(Br)c(Br)c3cc(Br)ccc32)[nH]c2c(Br)cc(Br)cc12`: the growth is -36.4% (active) in experiment [1]; -14.8% (active) in experiment [2]; -2.11% (active) in [3]; -32.4% (active) in [4]; -76.8% (active) in [5]; -30.8% (active) in [6]. In addition, the growth in [7] is -25.2% (active); in experiment [8], 13.2%; in experiment [9], 2.02% (active); in experiment [10], 0.987% (active); in experiment [11] it was 1.23% (active); in experiment [12] it was 33%. Further, the growth in experiment [13] was 20.4%; in [14], 25.4%; in [15], -6.84% (active); in experiment [16] it was -2.1% (active); in [17] it was -13% (active); in [18] it was -13.6% (active). The growth in experiment [19] is -66.1% (active); in [20] it was -19.4% (active).
With `CC1=C[C@H]2O[C@@H]3C[C@@H](O)[C@](C)([C@@]2(C)CC1)[C@@]31CO1`, the growth in experiment [1] is 28.4%; in experiment [2], 31%; in [3], 42.4%; in experiment [4] it was 6.68% (active); in [5] it was 12.1%; in [6], 44.5%. Besides, the growth in experiment [7] is 13.6%; in experiment [8], 13.8%; in experiment [9], 9.97% (active); in experiment [10], 18.1%; in experiment [11], 27.7%; in [12], 78.9%. For the same compound, the growth was 32% in [13]; 28.3% in [14]; 37.8% in [15]; 36.1% in experiment [16]; 29.6% in experiment [17]; 17.6% in [18]. Further, the values for the growth in experiment [19] and in experiment [20] were 7.52% (active) and 26.1%, respectively.
For the compound `CN(CCF)/N=N/c1nc[nH]c1C(N)=O`, the growth in [1] is 77%; in experiment [2], 64.2%; in experiment [3] it was 39.5%; in experiment [4] it was 23.3%; in [5] it was 74.6%; in experiment [6], 31.2%. In addition, the growth is 17.5% in experiment [7]; 20.8% in experiment [8]; 18.7% in experiment [9]; 22.3% in experiment [10]; 27% in experiment [11]; 62.8% in [12]. Also, the growth in experiment [13] was 44.2%; in experiment [14] it was 44%; in experiment [15] it was 93.1%; in [16] it was 32.5%; in [17], 57.3%; in experiment [18], 36.2%. In addition, the growth in [19] is 24%; in experiment [20], 58.9%.
`C[C@@H]1C[C@H]2C(=O)O[C@@H](C)C(NC(=O)[C@H](Cc3cc(F)cc(F)c3)NC(=O)Nc3ccc(OS(=O)(=O)F)cc3)C(=O)N3CCC[C@H]3C(=O)N3CCO[C@H](C)[C@H]3C(=O)N[C@@H](CO)C(=O)N2C1` (stereo not given in full): the growth in experiment [1] is 36.1%; in experiment [2], 20.3%; in experiment [3] it was 32%; in [4], 23.6%; in [5], -6.32% (active); in experiment [6] it was 23.5%. The growth in experiment [7] is 7.58% (active); in experiment [8], 34.1%; in experiment [9] it was 43.8%; in experiment [10], 25.3%; in experiment [11], 23.6%; in experiment [12], 33.4%. Further, the growth in [13] was 26.2%; in [14] it was 47.4%; in experiment [15], 40.2%; in experiment [16], 99.2%; in experiment [17], 33%; in experiment [18], 16.8%. Besides, the growth was 9.86% (active) in [19] and 37.8% in [20].
For `COC(=O)[C@H]1[C@@H](O)[C@@]2(O)c3c(OC)cc(OC)cc3O[C@@]2(c2ccc(OC)cc2)[C@@H]1c1ccccc1`, the growth in experiment [1] was -12% (active); in experiment [2], -28.7% (active); in [3] it was -5.45% (active); in experiment [4], -1.79% (active); in experiment [5], -55.8% (active); in experiment [6], -14.9% (active). Besides, the growth was -38.6% (active) in experiment [7]; 4.76% (active) in experiment [8]; 2.37% (active) in [9]; 13.2% in [10]; -11.6% (active) in [11]; -6.47% (active) in experiment [12]. Moreover, the growth in experiment [13] is 2.23% (active); in experiment [14], -17.3% (active); in [15], -5.48% (active); in [16], 0.819% (active); in experiment [17] it was -11.7% (active); in [18], -0.926% (active). Moreover, the growth in [19] was -6.31% (active); in experiment [20], 3.23% (active).
